# Source: PubChem BioAssay (NCATS)
# Test: High-throughput drug toxicity screening in the BPDCN cell line Gen2.2 (AID 1224824);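 also: cells exposed to compounds for 48 h before reading; 100% = DMSO and 0% = bortezomib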
# Settings: Gen2.2 BPDCN cells; at 45.8 µM (top of the series) unless noted
# How it was run: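 Readout is ATP luminescence from Gen2.2 cells after two days of drug exposure in serum-containing medium at 37 °C. Values express percent activity, with vehicle defining full signal and 9.2 uM bortezomib defining zero.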
row,Compound,"cell viability, % of control (lower = more cytotoxic)"
1,COc1cc2c(cc1O)CCC1C2CC[C@@]2(C)C1CC[C@@H]2O (some centres undefined),95.2%
2,Nc1nc2c(c(=O)[nH]1)N(C=O)[C@H](CNc1ccc(C(=O)N[C@@H](CCC(=O)O)C(=O)O)cc1)CN2,118%
3,C[C@@H]1C(=O)O[C@H]2CC34[C@H]5C[C@@H](C(C)(C)C)C36[C@H](OC(=O)[C@@H]6O)O[C@@]4(C(=O)O5)[C@]21O (some centres undefined),129%
4,COc1ccc(C(C)=O)c(O)c1,146%
5,Cc1ccc2nc(NCCN)c3ncc(C)n3c2c1,2.46%
6,CC(C=CC=C(C)C=CC1=C(C)CCCC1(C)C)=CC=CC=C(C)C=CC=C(C)C=CC1=C(C)CCCC1(C)C,8%
7,CCOC(=O)[C@@H](N)Cc1ccc(-c2cc(O[C@H](c3ccc(Cl)cc3-n3ccc(C)n3)C(F)(F)F)nc(N)n2)cc1,10.1%
8,C=C1C(=CC=C2CCC[C@]3(C)[C@@H]([C@H](C)CCCC(C)(C)O)CC[C@@H]23)C[C@@H](O)C[C@@H]1O,20.5%
9,CC(=O)ON=C1C(c2c(O)[nH]c3cc(Br)ccc23)=Nc2ccccc21,129%
10,CCn1c(=O)c2c(nc(C=Cc3ccc(OC)c(OC)c3)n2C)n(CC)c1=O,193%
11,C[N+](C)([O-])CCNc1ccc(NCC[N+](C)(C)[O-])c2c1C(=O)c1c(O)ccc(O)c1C2=O,105%
12,CC(=CC(=O)Nc1ccccc1C(=O)O)c1ccc2ccccc2c1,115%
13,C#Cc1cccc(Nc2ncnc3cc(OCCOC)c(OCCO)cc23)c1,38.2%
14,O=C(C=CC=Cc1ccc2c(c1)OCO2)N1CCCCC1,122%
15,CCCCCCCCc1ccc(CCC(N)(CO)CO)cc1,4.54%
16,O=C(Nc1nnc(-c2ccco2)o1)c1cc(-c2ccccc2)nc2ccccc12,42.4%
17,C[C@H](O)[C@@H]1C(=O)N2C(C(=O)O)=C(S[C@@H]3CN[C@H](CNS(N)(=O)=O)C3)[C@@H](C)[C@@H]12,119%
18,C=CC(=O)Nc1cccc(Nc2nc(NC3CCC(N(C)C)CC3)nc3c2ncn3C(C)C)c1 (centres undefined),5.58%
19,OC[C@H]1OC(O)C[C@@H](O)[C@H]1O (some centres undefined),118%
20,CN(C)CCN1C(=O)c2cccc3cc(N)cc(c23)C1=O,5.29%
21,CCOC(=O)N1CCN([N+]([O-])=NOc2ccc([N+](=O)[O-])cc2[N+](=O)[O-])CC1,17.4%
22,CCC(C(=O)O)C1CCC(C)C(C(C)C(O)C(C)C(=O)C(CC)C2OC3(C=CC(O)[C@@]4(CC[C@](C)(C5CC[C@@](O)(CC)C(C)O5)O4)O3)C(C)CC2C)O1 (some centres undefined),16%
23,C=C(C)[C@@H]1CC[C@]2(C(=O)O)CC[C@]3(C)[C@H](CC[C@@H]4[C@@]5(C)CC[C@H](O)C(C)(C)[C@@H]5CC[C@]43C)[C@@H]12,61.6%
24,C=C1C(=O)O[C@H]2[C@@H]1CCC(C)=CCC[C@@]1(C)O[C@@H]21,2.53%
25,CC(Oc1ccc(O)cc1)(P(=O)(O)O)P(=O)(O)O,123%
26,C=C1CCC2[C@](C)(CO)C(O)CC[C@]2(C)C1CC=C1C(=O)OCC1O (some centres undefined),83.8% [at 92.2 µM]
27,CN(C)CC(=O)N1CCC(c2ccc(NC(=O)c3ncc(C#N)[nH]3)c(C3=CCCCC3)c2)CC1,168%
28,C[C@H](NCc1ccc2c(c1)nc(NC(=O)c1ccc(-c3cn[nH]c3)s1)n2CCc1ccccc1)C(C)(C)C,9.44%
29,CC[C@H]1OC(=O)[C@H](C)[C@@H](O[C@H]2C[C@@](C)(OC)[C@@H](O)[C@H](C)O2)[C@H](C)[C@@H](O[C@@H]2O[C@H](C)C[C@H](N(C)C)[C@@H]2O)[C@](C)(OC)C[C@@H](C)C(=O)[C@H](C)[C@@H](O)[C@]1(C)O,99.8%
